Hits are enriched below; roughly 7.5% of the tested compounds scored in any of these assays.
Rab9 promoter act = activates the Rab9 promoter; Potency, µM (doses to about 9.22 µM), for the others: at the highest dose activation, negative = inhibition, hits mostly activators; actives 2.8% (n = 320,000); Huh7 Rab9 promoter-luciferase reporter, luminescence, 24 h; further: % of control where 0% means no effect; nearly all actives have a fitted effect of over 60% in size
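Promoter activation is measured as luciferase luminescence in Huh7 cells stably transfected with a Rab9 promoter–luciferase construct, following 24 h compound exposure at 37 °C and 10 min reagent incubation at ambient temperature.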
ELG1 genotox = inducers of genotoxicity in HEK293T ELG1-luciferase cells | actives 1.3% (n = 330,000) | HEK293T ELG1-luciferase reporter, luminescence, 16 h | Potency, µM (series often up to 46 µM), for inactives: at the highest dose activity change, positive = activation, actives largely listed as activators; further: % of control where 0% means no effect; nearly all actives have a fitted effect of over 60% in size
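Genotoxic stress is detected as increased luminescence from luciferase-tagged ELG1 in HEK293T cells, measured with ONE-Glo after a 16 hr treatment at 37 °C.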
FLuc counter = counter-screen for miR-21 project: firefly luciferase inhibitors or activators; purified FLuc, Km substrates, luminescence inhibition; Potency, µM (series often up to 57.5 µM), without a hit: top-dose activity change, negative = inhibition, actives largely listed as inhibitors; actives 6.9% (n = 360,000); AID 588342;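 further: plate controls were vehicle for no effect and reference inhibitor for full effect; nearly all actives have a fitted effect of over 55% in size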
Target sequence (P08659 whole entry, looked up): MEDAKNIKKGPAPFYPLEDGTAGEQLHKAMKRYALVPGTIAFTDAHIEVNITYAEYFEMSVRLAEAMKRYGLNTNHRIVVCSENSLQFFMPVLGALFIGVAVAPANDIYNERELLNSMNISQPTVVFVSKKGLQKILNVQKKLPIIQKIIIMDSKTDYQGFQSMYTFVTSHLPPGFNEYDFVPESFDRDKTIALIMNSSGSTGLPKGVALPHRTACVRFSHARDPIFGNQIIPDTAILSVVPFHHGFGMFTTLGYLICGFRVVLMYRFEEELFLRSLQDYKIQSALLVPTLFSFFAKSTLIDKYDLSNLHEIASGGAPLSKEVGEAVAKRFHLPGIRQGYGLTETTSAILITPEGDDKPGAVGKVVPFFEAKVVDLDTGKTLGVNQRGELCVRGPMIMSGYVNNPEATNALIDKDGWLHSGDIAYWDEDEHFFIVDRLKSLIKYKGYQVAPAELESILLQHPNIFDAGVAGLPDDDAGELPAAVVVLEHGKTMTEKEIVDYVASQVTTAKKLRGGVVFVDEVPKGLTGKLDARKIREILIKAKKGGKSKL
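Purified P. pyralis luciferase (10nM final) with 10uM D-luciferin and 10uM ATP (Km levels) in 50mM Tris acetate pH 7.5, 10mM Mg acetate, 0.01% Tween-20, 0.05% BSA; qHTS 6-point titration, ~60 µM downward; luminescence read.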
NPC1 prom act = NPC1 promoter activation; Potency, µM (titrated, usually from 9.22 µM), inactives show at the highest dose activation, most hits filed as activators; actives 2.4% (n = 320,000); Huh7 NPC1 promoter luciferase reporter, 24 h; further: % of control where 0% means no effect; nearly all actives have a fitted effect of over 60% in size
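Luminescence read-out of NPC1 promoter-driven luciferase in stably transfected Huh7 cells; compounds delivered in DMSO and left 24 h at 37C, 5% CO2, qHTS titration format.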
SMN2 splice enh = SMN2 splice variant enhancement; HEK293 SMN2-luciferase splicing reporter, luminescence, 30-36 h; actives 2.8% (n = 210,000); Potency, µM (doses to about 46.1 µM), for inactives: at the highest dose activity change, positive = activation, actives largely listed as activators; further: % of control where 0% means no effect; nearly all actives have a fitted effect of over 55% in size
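HEK293 cells carry an SMN2 […]–luciferase reporter in which exon 7 inclusion puts luciferase in frame. Cells were plated 10-12 h before compound addition, then incubated 30-36 h at 37C. ONE-Glo luminescence was read; sodium butyrate at 4.5 mM final served as control.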
* = called active by the depositor; ? = inconclusive; . = no result given; [ ] = dose if it differs, or a comment. The call rests on the fitted dose curve; in most records, active means well fitted curve in the direction sought with a large enough effect; inconclusive means small, poorly fitted or top-dose-only effect, or another doubt; inactive means no such curve, though single readings can be large; an effect the other way counts as inactive or inconclusive. Potency means the concentration at half of the fitted maximal effect.

SMILES | Rab9 promoter act | ELG1 genotox | FLuc counter | NPC1 prom act | SMN2 splice enh
COc1ccc(CNC(=O)CCCCCNC(=O)N2CCn3c2nc2ccccc23)cc1 | -2% | 0% | 17µM* | -14% | .
CC(C)(C)c1ccc(-c2nnc(SCC(=O)c3ccc4c(c3)OCCO4)o2)cc1 | -17% | -3% | 24µM* | -2% | -40%
CCn1nc(C(=O)OCC(=O)N(CCC#N)c2ccccc2)c2ccccc2c1=O | 10% | 3% | 2% | 0% | .
Cc1ccccc1Nc1cc(C(=O)NCc2cccs2)c2ccccc2n1 | . | . | ? | . | 1%
CC(C)c1cnc2c(c1SCC(=O)Nc1ccc(OC(F)(F)F)cc1)c(=O)n(C)c(=O)n2C | . | . | 2% | . | .
O=C(Nc1ccccc1)Nc1nnc(-c2cccs2)s1 | ? | 15% | -10% | ? | ?
COc1ccccc1C(=O)Nc1cccc(OCc2cc(=O)n3c4c(sc3n2)CCCC4)c1 | . | . | 6µM* | . | 13%
COc1ccc(OC)c2nc(-c3ccc4c(c3)OCO4)ccc12 | 1.4µM* | 4.6µM* | 1.9µM* | 1.4µM* | .
COc1cc(OC)cc(C(=O)N[C@H](C(=O)OCC(=O)Nc2cccc(F)c2)C(C)C)c1 | -6% | -4% | 1% | 0% | -11%
Cc1[nH]c(N)nc(=S)c1CCC(=O)O | . | . | . | . | -12%[9.22 µM]
CCCCCn1cnc2c(sc3nc4c(cc32)CSC(C)(C)C4)c1=O | 3.2µM* | ? | 3.8µM* | 3.5µM* | 19%
c1ccc(C(CCN2CC3CCC(CC3)C2)c2ccccc2)cc1 | . | . | . | . | 2%[9.22 µM]
Cc1cc(C(=O)CSc2nnc(N)s2)c(C)n1Cc1cccs1 | 0.28µM* | 0.92µM* | 0.85µM* | 0.56µM* | -75%
Cc1nnc(NCc2ccc(F)cc2)c2c1nnn2Cc1ccccc1Cl | . | . | -1% | . | -1%
O=Cc1s/c(=N\S(=O)(=O)c2ccccc2)n(CCCCl)c1Cl | -55% | -17% | -15% | -48% | -60%
COc1ccc(N2C(=O)CC(c3ccc(OC(C)C)cc3)C2=O)cc1 (stereo unspecified) | 0% | -2% | -1% | 0% | -10%
O=C(O)CCN1C(=O)/C(=C\c2cccc(Oc3ccccc3)c2)SC1=S | -7% | 1% | 24µM* | -6% | .
O=C(N/N=C/C(Cl)=C/c1ccc([N+](=O)[O-])cc1)C(=O)Nc1cccc(C(=O)O)c1 | ? | ? | 24µM* | ? | .
COc1cc(SC)ccc1C(=O)Nc1ccc(C)cc1 | 3.5µM* | ? | 1.9µM* | ? | .
FC(F)(F)c1nc2cc3nc4ccccc4[nH]c3cc2n1 | ? | 0% | 24µM* | ? | .
CN(C)S(=O)(=O)c1cccc(-c2cn3ccccc3n2)c1 | 26% | 2% | -11% | 14% | 1%
COc1ccccc1NC(=O)C1=C(C)Nc2nnnn2C1c1cc(Br)c(O)c(OC)c1 (stereo unspecified) | . | . | -3% | . | 2%
CC(=O)c1cccc(NC(=O)c2nccnc2C(=O)O)c1 | -5% | 3% | 2% | -6% | 5%
CCOC(=O)N1CCN(C(=O)c2cc(COc3ccc(Cl)cc3OC)on2)CC1 | 1% | -4% | -6% | 12% | .
O=C(NC12CC3CC(CC(C3)C1)C2)c1cccc(OC(F)F)c1 | 2%[1.84 µM] | 0% | 15µM* | 25% | .
SMILES | Rab9 promoter act | ELG1 genotox | FLuc counter | NPC1 prom act | SMN2 splice enh
CCN(CC)C(=O)c1cc2sc3ccccc3c2s1 | 3.2µM* | ? | 9.5µM* | 2.8µM* | 25%
COc1ccc(CC(=O)Nc2cc(-c3nc4cccnc4s3)ccc2C)cc1 | . | . | 0.67µM* | . | .
CC(=O)c1sc(NC(=O)C=C(C)C)nc1C | 28% | 18µM* | ? | 19% | 20µM*
COc1cc(-c2nc(-c3ccc(Br)o3)no2)cc(OC)c1OC | -4% | -3% | 2% | -1% | -6%
Cc1ccc(Cl)cc1-n1ncc2c(NC3CCCCCC3)ncnc21 | . | . | 0% | . | .
COc1cccc(CNC(=O)Cn2ncn3cccc3c2=O)c1OC | 4% | 9% | 0% | 3% | .
O=C(C1CCCN(S(=O)(=O)c2ccc(Br)s2)C1)N1CCN(c2ccc(F)cc2)CC1 (stereo unspecified) | . | . | 0% | . | 6%
CCOC(=O)C1CCN(C(=O)CNC(=O)c2nn(-c3ccc(OC)c(OC)c3)c(=O)c3ccccc23)CC1 | 17% | -2% | 4.8µM* | 13% | .
Clc1cccc(OCc2nc(-c3ccncc3)no2)c1 | 23% | 11% | -19% | 7% | 15%
COc1ccc(-c2cn3cccnc3n2)cc1NC(=O)Nc1ccc(Cl)cc1 | . | . | 6µM* | . | .
Cc1cc(/C=C(\C#N)C(=O)N2CCOCC2)c(C)n1C1CCCC1 | 0.32µM* | 1.6µM* | 1.1µM* | 0.5µM* | .
COC(=O)[C@H](Cc1ccccc1)NC(=O)O[C@@H]1Cc2cc(OC)ccc2O[C@H]1c1cccc(OC)c1 | . | . | . | . | 3%
O=c1c2ccccc2nc(-c2ccco2)n1-c1nc2ccccc2s1 | 5% | 6% | 15µM* | 7% | -14%
O=C(O)Cn1nnc2ccccc21 | -3% | 0% | -3% | -5% | .
CCOC(=O)C1CCCN(C(=O)CN2C(=O)c3ccccc3C2=O)C1 (stereo unspecified) | 18% | -6% | 0% | -1% | 18%
Cc1ccccc1-c1nc2ccccc2o1 | -6% | 3% | 8.5µM* | -1% | -8%
O=C(O)Cc1ccc2sc(-c3ccccc3)nc2c1 | 21% | 8% | 19µM* | 14% | 21%
Cc1cccc(OCCn2c(=O)n(C)c3ccccc32)c1 | 1.8µM* | 6.5µM* | 15µM* | 3.2µM* | 13µM*
CN1CCC(=NOc2ccc([N+](=O)[O-])cc2)CC1 | 1.6µM* | ? | ? | 1.8µM* | .
COc1ccc(/C=C/C(=O)c2ccc(O)cc2)cc1CN1CCOCC1 | -4% | 8% | ? | 7% | -13%[1.84 µM]
CCOC(=O)CSc1nc(C)c(CC)c(C)c1C(N)=O | -1% | 3% | 5% | -3% | -12%
Oc1oc(-c2ccccc2)nc1C=Nc1ccccc1 | 21% | 16% | 11µM* | 21% | 26%
CCOc1ccc(NC(=O)CN(c2ccc(OC)cc2)S(C)(=O)=O)cc1 | 26% | 16µM* | 21µM* | ? | -6%
O=C(CCc1ccccc1)NNC(=O)Nc1ccc(F)c(Cl)c1 | -3% | -9% | 6% | -2% | .
CCOC(=O)C1(CC2CCCCO2)CCN(Cc2nc(C(C)C)cs2)CC1 (stereo unspecified) | -6% | 4% | 1% | -4% | .
O=C(N/N=C/c1ccc([N+](=O)[O-])cc1)c1ccc(NS(=O)(=O)c2cccs2)cc1 | 6% | 1% | 21µM* | 0% | .
Cc1cccc(CNc2ncncc2-c2cccc(C#N)c2)c1 | . | . | . | . | 2%
COc1cccc(NC(=O)C2CCCN2C(=O)NC2CCCCC2)c1 (stereo unspecified) | 0% | 5% | 0% | 1% | .
C=CCn1c(C)cc(C(=O)COC(=O)CNC(=O)c2ccccc2)c1C | -6% | 14% | 13µM* | -1% | -23%
COc1ccc(-c2cn3cccnc3n2)cc1F | ? | ? | 8.5µM* | ? | 16µM*
